ELG1 DNA repair: blocks ELG1-dependent DNA repair in HEK293T cells; HEK293T ELG1-luciferase reporter, luminescence, 16 h; DNA damage induced by 5-fluorouridine; Potency, µM (top dose mostly 46.1 µM), for inactives: at the top dose activity change, negative = inhibition, actives largely listed as inhibitors; actives 2.3% (n = 330,000); AID 504467; also: % is scaled to controls: 0 for no effect and ±100 for the full control effect; nearly all actives have a fitted effect of over 55% in size
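Step one: seed 2,000 cells per well. Step two: pin-transfer compound or DMSO alongside 5-fluorouridine. Step three: incubate 16 hr, 37 °C, 5% CO2. Step four: add ONE-Glo, wait 30 min, read luminescence.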
NPC1 prom act: activates the NPC1 promoter; Potency, µM (highest dose often 9.22 µM), for inactives: at the highest dose activation, hits mostly activators; actives 2.4% (n = 320,000); Huh7 NPC1 promoter luciferase reporter, 24 h; AID 485313; also: % of control where 0% means no effect; nearly all actives have a fitted effect of over 60% in size
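Huh7 reporter cells (NPC1 promoter driving luciferase) are dosed with compound for 24 h at 37 °C, 5% CO2; luciferase detection reagent is then added and luminescence measured after 10 min at ambient temperature.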
SMN2 splice enh: SMN2 splice variant enhancement. HEK293 SMN2-luciferase splicing reporter, luminescence, 30-36 h. Potency, µM (doses to about 46.1 µM), inactives show at the top dose activity change, positive = activation, actives largely listed as activators. actives 2.8% (n = 210,000); also: % of control where 0% means no effect; nearly all actives have a fitted effect of over 55% in size
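qHTS luciferase splicing reporter: luminescence rises when SMN2 exon 7 is included in transfected HEK293 cells. Compound exposure lasted 30-36 h at 37C, with 4.5 mM final sodium butyrate as control, followed by a ONE-Glo read.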
Rab9 prom act: Rab9 promoter activation. Huh7 Rab9 promoter-luciferase reporter, luminescence, 24 h. Potency, µM (titrated, usually from 9.22 µM), for the others: at the highest dose activation, negative = inhibition, most hits filed as activators. actives 2.8% (n = 320,000). AID 485297; also: % of control where 0% means no effect; nearly all actives have a fitted effect of over 60% in size
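Luminescence read-out: Huh7 cells stably expressing Rab9-luciferase, treated 24 h with compound at 37 °C, then lysed with luciferase reagent for 10 min at ambient before reading.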
ELG1 genotox: inducers of genotoxicity in HEK293T ELG1-luciferase cells; HEK293T ELG1-luciferase reporter, luminescence, 16 h; Potency, µM (top dose mostly 46 µM), without a hit: at the top dose activity change, positive = activation, usual class: activators; actives 1.3% (n = 330,000); also: % of control where 0% means no effect; nearly all actives have a fitted effect of over 60% in size
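After overnight (16 hr) compound treatment at 37 °C, ELG1-luciferase HEK293T cells were lysed with ONE-Glo; luminescence quantified 30 min later at room temperature.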
FLuc counter: counter-screen for miR-21 project: firefly luciferase inhibitors or activators. purified FLuc, Km substrates, luminescence inhibition. Potency, µM (doses to about 57.5 µM), for inactives: at the highest dose activity change, negative = inhibition, hits mostly inhibitors. actives 6.9% (n = 360,000);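 also: plate controls were vehicle for no effect and reference inhibitor for full effect; nearly all actives have a fitted effect of over 55% in size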
Target sequence (P08659 whole entry, looked up): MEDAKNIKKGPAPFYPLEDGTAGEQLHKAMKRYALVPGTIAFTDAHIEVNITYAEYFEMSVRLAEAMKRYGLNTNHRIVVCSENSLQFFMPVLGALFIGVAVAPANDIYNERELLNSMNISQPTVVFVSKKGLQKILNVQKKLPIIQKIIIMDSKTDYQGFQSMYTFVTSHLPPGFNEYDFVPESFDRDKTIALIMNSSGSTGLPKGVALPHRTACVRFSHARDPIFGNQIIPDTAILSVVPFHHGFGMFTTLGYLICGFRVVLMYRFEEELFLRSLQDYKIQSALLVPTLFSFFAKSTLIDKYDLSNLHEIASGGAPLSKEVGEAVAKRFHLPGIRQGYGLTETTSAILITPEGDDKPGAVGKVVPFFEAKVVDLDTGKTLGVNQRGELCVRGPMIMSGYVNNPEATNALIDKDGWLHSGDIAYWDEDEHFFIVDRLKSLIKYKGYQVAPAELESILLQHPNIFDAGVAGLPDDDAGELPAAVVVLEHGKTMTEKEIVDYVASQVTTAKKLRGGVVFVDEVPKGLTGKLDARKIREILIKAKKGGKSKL
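Biochemical qHTS of compounds, final roughly 60 µM downward over six points, against 10 nM purified firefly luciferase using Km concentrations of substrates (10 uM D-luciferin, 10 uM ATP) in Tris acetate pH 7.5 buffer; luminescence output.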
Numbers without * were called inactive; u = inconclusive; x = no result given; [ ] = dose if it differs, or a comment. Rows were chosen to be rich in hits. Some 9.2% of all compounds tested hit in one or more screens of this group. Calls follow the shape of the dose curve; as a rule, active = well fitted curve in the direction sought with a large enough effect; inconclusive = small, poorly fitted or top-dose-only effect, or another doubt; inactive = no such curve, though single readings can be large; an effect the other way counts as inactive or inconclusive. Potency is read from the fitted curve at half-maximal effect.

SMILES | ELG1 DNA repair | NPC1 prom act | SMN2 splice enh | Rab9 prom act | ELG1 genotox | FLuc counter
Cc1ccc(NC(=O)CCS(=O)(=O)c2ccc3c(c2)NC(=O)C(C)S3)nc1 (stereo not given) | -16% | 2% | x | 0% | -4% | 1%
COc1ccc(CNC(=O)c2cc3c(C)nc4ccccc4c3o2)c(OC)c1 | 5.8µM* | -15% | -91% | -26% | 1% | 4%
C=CCn1c(C)cc(C(=O)CSc2nnc(-c3cccc(S(=O)(=O)N(CC)CC)c3)o2)c1C | 16µM* | 0% | x | 1% | -1% | u
COc1ccc(-c2csc(NC(=O)c3ccco3)n2)cc1 | u | 2.8µM* | 7.9µM* | 2.2µM* | 16% | 9.5µM*
Cc1cc(C(=O)Cn2nc(C(=O)O)c3ccccc3c2=O)c(C)n1CCc1ccc(Cl)cc1 | 8.2µM* | -6% | -20% | 2% | -17% | -12%
Cc1cccc(-c2nc(SCc3cc(=O)c4c(C)cc(C)cc4[nH]3)n[nH]2)c1 | x | x | x | x | x | -11%
O=C(Nc1ccc2oc(=O)ccc2c1)c1ccc(-c2cccc([N+](=O)[O-])c2)o1 | u | 0% | x | 1% | 3% | -3%
COc1ccc(-c2nn(-c3ccccc3)cc2/C=N/Nc2ccc3ccccc3n2)cc1OC | 12µM* | -5% | -66% | -19% | -9% | 11µM*
Cc1cccc(N=Nc2c(C)[nH]n(C(N)=S)c2=O)c1C | u | u | u | 4µM* | u | 12µM*
CC(C)Oc1ccc2c(=O)c(-c3ccccc3)coc2c1 | u | 0.79µM* | 3.2µM* | 0.89µM* | 9.2µM* | 1.7µM*
Cc1ccc(N(CC(=O)NC(C)C)C(=O)CCC(=O)Nc2nccs2)cc1C | -6% | -6% | x | -3% | 1% | 3%
CCOc1ccc(NS(=O)(=O)c2ccc(C(=O)N3CCN(c4ncccn4)CC3)cc2)cc1 | 7.3µM* | -7% | -83% | -4% | -12% | -12%
Cc1ccc(Nc2nnc(SCC(=O)Nc3cccc(S(=O)(=O)N4CCCCC4)c3)s2)cc1 | -22% | 15% | 24% | 17% | -2% | 2.7µM*
CC(=O)Nc1ccc(Nc2ccccc2)cc1 | u | 2% | x | 2% | 7% | -21%
COc1ccc(NC(=O)Cn2c(=O)n(-c3cccc(C)c3)c(=O)c3c2c2cc(C)ccc2n3C)cc1Cl | x | x | -2% | x | x | -2%
O=C(Oc1ccc(-c2cnc3ccccc3n2)cc1)c1cc([N+](=O)[O-])ccc1Cl | u | 4µM* | u | 9% | u | u
CC(C)(C)C(=O)Nc1ccc(-c2cn3ccsc3n2)cc1 | u | 0.28µM* | u | 0.13µM* | u | 0.54µM*
N#C/C(=C(/O)C(Cl)c1ccccc1)c1nc2ccccc2s1 (stereo not given) | u | 24% | -8% | u | u | u
COc1ccc(COC(=O)N/N=C(\C)CC(=O)NCc2ccc(Cl)cc2)cc1 | -5% | -5% | -31% | 1% | 5% | u
O=C(NCCN1CCN(C(=O)c2ccc([N+](=O)[O-])cc2)CC1)C(=O)NCc1ccccc1 | 3% | -1% | x | 1% | 0% | 0%
COc1cccc(C2=NOC(C(=O)Nc3cc(OC)c(OC)c(OC)c3)C2)c1 (stereo not given) | 18µM* | -4% | -21% | 12% | -6% | 2%
Nc1ncnc(Nc2ccccn2)c1[N+](=O)[O-] | u | -1% | 5% | 2% | -11% | -1%
CC(=O)c1c(C)oc2ccc(NS(=O)(=O)c3ccc(F)cc3C)cc12 | 6.5µM* | -3% | x | -5% | -27% | 0%
CCOC(=O)N1CCC(NC(=O)c2cc3c(C)nc4ccccc4c3o2)CC1 | 13µM* | -4% | -34% | 1% | -11% | -2%
Cc1c(NC(=O)c2ccc(Cl)cc2)cc(C(C)C)c(O)c1S(=O)(=O)c1ccccc1 | x | x | 16µM* | x | x | u
O=C(Nc1ccc([N+](=O)[O-])cc1)c1cc2ccccc2nc1Cl | 18µM* | 7% | x | 3% | -11% | -11%
C/C(=N\Nc1ccc2nncn2n1)c1ccccn1 | 1.2µM* | -14% | x | -27% | u | -12%

Compound activity from PubChem.
